# Measurements taken from ChEMBL document CHEMBL4888484, “Replenishing the malaria drug discovery pipeline: Screening and hit evaluation of the MMV Hit Generation Library 1 (HGL1) against asexual blood stage Plasmodium falciparum ,using a nano luciferase reporter read-out” (2022).
# Out of some 150,000 compounds screened, about 540 (0.36%) showed an effect of 50% or more. This excerpt belongs to a sample that is enriched for strong results.
# System: Plasmodium falciparum
# Assay: Primary screen in NF54 nanoGlo assay, in single point, at 2uM, 72h; a lower Z score goes with more inhibition
# Format: functional, Erythrocyte
# Details: timepoint 72 hour
Structure (SMILES),% Inhibition [%],Z score
CCOc1ccccc1NC(=O)c1ccc2oc(=O)n(Cc3ccc(F)cc3)c2c1,2,-0.31
COCCN1C[C@@H]2CC[C@H]1CN(C(=O)c1cc(C(C)C)on1)C2,4,-0.35
COCCn1cc(C(=O)N[C@H]2C[C@@](CO)(c3ccccc3)C2)nn1,1,-0.11
CC(C)n1ccc(C(=O)NC2CC(C(=O)O)c3ccccc32)n1 (centres undefined),-1,0.16
CN(C(=O)CCC(F)(F)F)C1CC2CCC(C1)N2 (centres undefined),-19,1.62
COc1ccc(-c2csc(-n3cc(C4=CCN(CCO)CC4)cn3)n2)cc1,50,-5.49
C=CCCC(CN1C[C@H]2CC=CC[C@H]2C1)Oc1ccnc(C)n1 (some centres undefined),3,-0.6
CC(NC[C@H](C)O)C(C)(C)c1ccc(F)cc1 (some centres undefined),-3,0.44
CC(C)c1ncc(C(=O)N[C@H]2CN3CCC2CC3)cn1,2,-0.19
COCCn1ccc(C(=O)N[C@H]2CCc3nc(C(C)C)nn3C2)n1,71,-11.17
CCCCOc1ncccc1CNC(=O)C1CN2CCCC2CO1 (centres undefined),-1,0.09
O=c1ccc(-c2cncnc2)c2n1C[C@H]1C[C@@H]2CN(S(=O)(=O)c2ccccc2)C1,-11,1.78
CN(C)c1ccnc(N2C[C@@H](c3ccc4c(c3)OCO4)[C@@H]3[C@H]2C2CCN3CC2)n1,-7,0.91
CCc1cc(CN[C@@H](C)Cc2ccc(F)cc2)on1,-5,0.53
C[C@]1(c2ccccc2Cl)NC(=O)N(CC(=O)Nc2ccc(Cl)cc2C(=O)c2ccccc2)C1=O,-1,0.1
Cc1ncsc1CN1C[C@@H]2CC[C@H]1CN(Cc1c(C)noc1C)C2,-5,0.89
O=C(Cc1ccc(O)c(F)c1)N1C[C@H]2c3ccccc3OC[C@@]2(C(=O)O)C1,-2,0.24
CCC(CC)c1cc([C@H]2CN3CC[C@H]2C[C@@H]3CNS(=O)(=O)Cc2ccccc2)nc(-c2ccncc2)n1,75,-9.43
Cc1ccc(CN2CCN(C(=O)Cc3cccnc3)[C@H]3CS(=O)(=O)C[C@H]32)o1,5,-0.92
O=C(c1ccccc1)c1cc(Cl)ccc1NC(=O)C1CCN(C(=O)c2ccco2)CC1,1,-0.14
CCc1cccc(N(C(=O)c2ccc(NC(C)=O)cc2)C2(C(=O)NCc3ccccc3)CCN(C(C)=O)CC2)c1,0,0
CN1CC[C@]2(CCN(c3ccnc4ccsc34)C2)C1,98,-10.65
Cc1cc(C)n2ncc(CN3C[C@@H]4CC[C@H](C3)C(=O)N4)c2n1,-11,1.38
Cc1oncc1C(=O)N1C[C@H](c2cc(F)cc(F)c2)[C@@H]2[C@H]1C1CCN2CC1,-4,0.74
Cc1ccc(CNc2ncnc3[nH]ncc23)c(-n2cc(Cl)cn2)n1,12,-2.28
c1ccc2c(c1)C[C@H](Cc1ccc3c(c1)CNCC3)CO2,3,-0.36

Structure (SMILES),% Inhibition [%],Z score
CCCS(=O)(=O)Nc1ccc(=O)n2c1[C@@H]1C[C@@H](CN(C(=O)Nc3ccc(F)cc3)C1)C2,27,-3.06
CC(=O)N(C1CCN(Cc2ccccc2)CC1)C1(C(=O)Nc2ccc3[nH]ccc3c2)CCN(C)CC1,92,-11.04
CCOc1ccc(NC(=O)CN2CC=C(c3cnn(C)c3)CC2)cc1,-9,0.93
O=C(NCc1ccccc1)N1Cc2ccccc2-n2cccc2[C@H]1c1ccccc1,-9,1.11
Cc1cc(C(=O)NC2CC2)nn1[C@@H](C)C1CC1,-5,0.91
C=CCCC(CN1C[C@H]2CC=CC[C@H]2C1)Oc1ncccn1 (some centres undefined),-8,1.33
CN(C)c1ccc(CN2CCN(CCO)[C@@H]3CS(=O)(=O)C[C@@H]32)cn1,-3,0.58
C=CCN(C)C[C@H]1CN2CC[C@H]1C[C@@H]2CNC(=O)Nc1ccc(OC(F)(F)F)cc1,57,-4.08
O=C(Cc1c[nH]c2ccccc12)N1CCN(Cc2nnn3c2CO[C@H](c2cccc(F)c2)C3)CC1,-6,0.79
Cc1ccc2c(c1)CCCN2C(=O)CN1CC=C(c2cnn(C)c2)CC1,55,-3.45
Cc1nc(CN2C[C@@H](CO)[C@H](c3ccc(Cl)cc3)C2)co1,4,-0.83
Cc1cc(Cl)cc2c(N3CC[C@@]4(O)CCNC[C@H]4C3)ccnc12,3,-0.52
c1cc2c(c(-c3cnccn3)c1)CCNC2,-4,0.84
O=C(COc1ccccc1)N1CCCCC[C@@H]1CN1CCCC1,1,-0.2
CC1CCCC2CCCN(Cc3nc4c(cnn4C)c(=O)[nH]3)C12 (centres undefined),-8,0.94
CC(C)(C)OC(=O)N1[C@@H]2CC[C@H]1[C@@H]1C[C@]1(C(=O)O)C2,-10,1.06
C#CCN(C)C[C@H]1C[N@@]2CC[C@H]1C[C@@H]2CNC(=O)c1ccccc1,33,-3.75
CN1CCN2c3cccc(Cl)c3CC3(C(=O)NC(=O)N(c4ccc(F)cc4)C3=O)C2C1 (centres undefined),4,-0.49
CCOc1ccccc1NC(=O)CN1CC=C(c2cnn(C)c2)CC1,-1,0.1
O=S(=O)(NC12CCCC1CNC2)c1onc(C2CC2)c1Cl (centres undefined),94,-8.97
C[C@@H](Cc1ccccc1F)NCC1(CO)CCCC1,-3,0.57
CCCc1cncnc1N1C[C@H]2CC[C@@H](C1)N(CCC)C2,7,-1.29
O=C(c1cc(F)cc(F)c1)N1CCC2(CC1)N(c1ccccc1)C(=O)CS2(=O)=O,-15,2.33
O=C(c1ccncc1F)N1C[C@H]2CC[C@@H](C1)N(CC1CC1)C2,2,-0.29
Clc1cccc2c(N3CC[C@]4(CCNC4)C3)ccnc12,23,-3.12
Cn1nc(C(=O)N2CCC3(CC2)OCCO3)c2ccccc2c1=O,-14,2.25
